Assay results published in PubChem BioAssay (NCI).
This is part of a sample that, as a whole, favours compounds with a hit. Of some 83,000 tested, about 20% had one in any assay.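 Single-concentration screen, 48 h exposure, 96-well plates. Endpoint: percent growth. Below 10 = active.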 Unmarked numbers belong to inactive results. The source made the active and inactive calls.

Columns and labels:
Test in all cases: NCI-60 one-dose screen, 48 h (100 = growth as untreated, 0 = no growth, -100 = all killed)
Conditions in all cases: 10 µM
[1] = system: T-47D breast
[2] = system: MDA-MB-435 melanoma
[3] = system: SW-620 colon
[4] = system: MCF7 breast
[5] = system: HCT-116 colon
[6] = system: HCC-2998 colon
[7] = system: KM12 colon
[8] = system: BT-549 breast

| Structure (SMILES) | growth [1] | growth [2] | growth [3] | growth [4] | growth [5] | growth [6] | growth [7] | growth [8] |
| --- | --- | --- | --- | --- | --- | --- | --- | --- |
| CCOS(=O)(=O)c1c(C(C)C)cc(C(C)C)cc1C(C)C | 115% | 99.1% | 98.3% | 91.4% | 104% | 99.1% | 104% |  |
| CSc1nc(S(C)(=O)=O)nc2[nH]c(=O)[nH]c12 | 112% |  | 111% | 109% | 99.1% |  | 118% | 102% |
| CCN(CC)CCCC(C)N=C(C1=C(C(=NC(C)CCCN(CC)CC)c2cccc(OC)c2)C(=O)NC1=O)c1cccc(OC)c1 (stereo not given) | -37.3% (active) | -91.1% (active) | -9.07% (active) | -29.8% (active) | -19% (active) | -69.9% (active) | 2.43% (active) |  |
| O[C@@H]1CO[C@H]2[C@@H]1OC[C@@H]2O | 121% |  |  | 99.6% | 104% | 101% | 105% | 112% |
| CC(=O)OC1C=CC(OC(C)=O)O1 (stereo not given) | 88.1% | 96% | 82% | 87.9% | 84.3% | 103% | 101% |  |
| CCCCCCCCCCCC[n+]1c(C)cc(N)c2ccccc21 | -14% (active) |  |  | -0.77% (active) | -4.63% (active) |  |  | -29.7% (active) |
| CN(C)CCCSc1ccccc1NC1=C(Cl)C(=O)C(Nc2ccccc2SCCCN(C)C)=C(Cl)C1=O | -42.8% (active) | 92.1% | -34.3% (active) | -50% (active) | 4.82% (active) | 103% | 80.2% |  |
| COc1ccc(C2CC(c3cc(OC)c(OC)c(OC)c3)=NN2)cc1 (stereo not given) | 51.7% | 19.9% | 48% | 10.2% | 53.3% | 79.3% | 15.1% |  |
| CC(CN(C)C)Oc1ccc(OC(C)CN(C)C)c2c1C(=O)c1ccccc1C2=O (stereo not given) | 77.7% | 46.1% | 27.9% | 16.1% | 14.2% | 57.4% | 51.1% |  |
| O=C1CC(=O)N(C(=O)c2nn(-c3ccc(Cl)cc3)cc2O)N1 | 23.4% | 48.1% | 59.9% | 39.9% | 22.1% | 47.4% | 46.5% |  |
| COc1cccc(CNc2cccc3cn[nH]c23)c1O | 89.1% |  | 99.1% | 71.5% | 102% | 107% | 99% | 104% |
| O=C(N/N=C/c1ccc([N+](=O)[O-])cc1)c1ccccc1Nc1cccc(C(F)(F)F)c1 | 95.1% |  | 102% | 111% | 53.9% | 99.5% | 141% | 77.8% |
| COc1cc(-c2ccc(N=Nc3ccc4c(S(=O)(=O)O)ccc(N)c4c3O)c(OC)c2)ccc1N=Nc1ccc2c(S(=O)(=O)O)ccc(N)c2c1O | 105% |  | 109% | 95.6% | 114% | 114% | 114% | 117% |
| CCN(CC)CCOc1cccc2c1C(=O)c1ccccc1C2=O | 107% | 100% | 87.6% | 92.1% | 70.4% | 102% | 98% |  |
| C#CCOc1c(OC)cc(C(=O)/C(C)=C/c2cccc(N=[N+]=[N-])c2)cc1OC | 44.3% |  | 36.5% | 16.4% | 6.9% (active) | 21.4% | 26.6% | 11.4% |
| CN(C)CCOc1cccc(NC2=C(Cl)C(=O)C(Nc3cccc(OCCN(C)C)c3)=C(Cl)C2=O)c1 | -42.1% (active) | -68.6% (active) | -54.9% (active) | -40.8% (active) | -89.4% (active) | 11.6% | 34.4% |  |
| CC(CN(C)C)Oc1ccccc1NC1=C(Cl)C(=O)C(Nc2ccccc2OC(C)CN(C)C)=C(Cl)C1=O (stereo not given) | -42% (active) | -71% (active) | -66.5% (active) | -47% (active) | -70.3% (active) | -87.4% (active) | -1.19% (active) |  |
| COC1OC(COS(=O)OC)C(O)C(O)C1OS(=O)OC (stereo not given) | 110% | 105% | 103% | 88.4% | 105% | 97.7% | 98.5% |  |
| CN(C)CCCOc1ccc(OCCCN(C)C)c2c1C(=O)c1ccccc1C2=O | -5.61% (active) | 3.12% (active) | 3.12% (active) | 8.41% (active) | 8.36% (active) | 16.7% | 6.87% (active) |  |
| CN(C)CCCOc1ccc(NC2=C(Cl)C(=O)C(Nc3ccc(OCCCN(C)C)cc3)=C(Cl)C2=O)cc1 | -39.3% (active) | -89% (active) | -58.4% (active) | -49.4% (active) | -86.9% (active) | -90.6% (active) | -63% (active) |  |
| CN(C)CCCOc1cccc(NC2=C(Cl)C(=O)C(Nc3cccc(OCCCN(C)C)c3)=C(Cl)C2=O)c1 | -44% (active) | -65.5% (active) | -61.2% (active) | -38.3% (active) | -88.7% (active) | 14% | 13.9% |  |
| N#Cc1c(-c2ccc(Cl)cc2)csc1NC(=O)Nc1ccc(Cl)c(C(F)(F)F)c1 | -17.7% (active) |  | 11.1% | 3.1% (active) | -14.7% (active) | 19.8% | 10.4% | 6.57% (active) |
| C[n+]1c2ccccc2nc2ccccc21 | 1.26% (active) | -40.9% (active) | 11.2% | -19.4% (active) | -15.5% (active) | 50.6% | 30.4% |  |
| CCOC(=O)C1=CSC2=NC3=C(CCC/C3=C\c3cc(OC)c(OC)c(OC)c3)C(c3cc(OC)c(OC)c(OC)c3)N12 (stereo not given) | 88.9% | 21% | 44.9% | 29.9% | 19.2% | 75.1% | -21.8% (active) |  |
| COC1=CC(=O)OC(c2ccc(OC)cc2)C1 (stereo not given) | 101% |  | 102% | 99.8% | 108% |  | 102% | 105% |
| O=C1c2ccccc2C(=O)c2c1ccc(C(Br)Br)c2Cl | 22.7% | 60% | -23.4% (active) | 2.06% (active) | -62.7% (active) | 87.4% | 47.5% |  |
| Cc1c2c(nn1C(=O)c1nn(-c3ccc(Cl)cc3)cc1O)-c1ccccc1CC2 | 1.65% (active) | 34.3% | 32.4% | 12.4% | 7.08% (active) | 9.3% (active) | 29.5% |  |
| CCOC(=O)c1cocc1C(=O)O | 104% |  | 103% | 101% | 103% | 103% | 104% | 108% |
